The text below walks through data of publication PMC7862700, “An all-to-all approach to the identification of sequence-specific readers for epigenetic DNA modifications on cytosine”.

What all share (assay): DAPPL (digital affinity profiling via proximity ligation, sequencing); 10 mM Tris-HCl pH 7.5, 50 mM NaCl, 1 mM DTT, 4% glycerol, room temperature, 30 min; GST-TFs on glutathione beads, 16-mer random dsDNA library, 0.1% formaldehyde crosslink after washing; high values mean tight binding
Details in all cases: protein: recombinant; tags: N-terminal GST; dsDNA, one strand shown

In one test the target is T1, FLI1 (Homo sapiens, UniProt Q01543 1-452).
T1 sequence: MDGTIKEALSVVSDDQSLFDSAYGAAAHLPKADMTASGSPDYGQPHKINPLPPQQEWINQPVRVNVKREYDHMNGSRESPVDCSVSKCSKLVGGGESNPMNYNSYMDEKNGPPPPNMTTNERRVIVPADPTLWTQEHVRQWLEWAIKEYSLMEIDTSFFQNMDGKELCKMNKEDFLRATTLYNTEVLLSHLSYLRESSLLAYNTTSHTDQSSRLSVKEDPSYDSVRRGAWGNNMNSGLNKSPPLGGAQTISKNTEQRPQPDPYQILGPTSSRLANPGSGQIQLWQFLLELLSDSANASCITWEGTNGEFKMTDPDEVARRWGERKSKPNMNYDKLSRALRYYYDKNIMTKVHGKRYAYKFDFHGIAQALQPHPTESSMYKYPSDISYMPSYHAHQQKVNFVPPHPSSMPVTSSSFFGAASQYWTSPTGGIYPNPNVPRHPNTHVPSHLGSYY
Summed up:
(§1)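 Sequencing on an Illumina NextSeq500 followed washing, crosslinking with 0.1% formaldehyde, proximity ligation (BsaI/T4 ligase, 1 h, 37 °C) and PCR amplification of pools that had been incubated for 30 min at room temperature with 200 nmole of a random double-stranded 16-mer DNA library in Tris/NaCl/DTT/glycerol buffer. Each pool held DNA-barcoded human transcription factors, expressed in yeast as GST fusions and captured on glutathione beads, plus a tag-only sample. Binding signal is a hexamer's read frequency for a factor divided by its frequency in the tag-only sample.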

The next test concerns the target T2, ELK1 (Homo sapiens, UniProt P19419 1-428).
T2 sequence: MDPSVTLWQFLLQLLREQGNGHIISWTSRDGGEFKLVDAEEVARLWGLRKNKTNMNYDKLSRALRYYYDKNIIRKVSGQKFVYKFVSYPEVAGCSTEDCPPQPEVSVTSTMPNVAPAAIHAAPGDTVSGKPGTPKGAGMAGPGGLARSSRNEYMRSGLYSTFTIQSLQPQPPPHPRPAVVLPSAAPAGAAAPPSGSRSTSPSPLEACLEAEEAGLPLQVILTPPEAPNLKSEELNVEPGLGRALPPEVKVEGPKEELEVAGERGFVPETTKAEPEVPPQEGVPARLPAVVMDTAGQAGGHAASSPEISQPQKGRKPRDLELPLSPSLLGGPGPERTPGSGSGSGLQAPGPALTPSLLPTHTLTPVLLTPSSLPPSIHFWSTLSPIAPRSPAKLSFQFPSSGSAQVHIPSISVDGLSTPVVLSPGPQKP
The gist of the method: as §1

The target of the next test is T3, GABPA (Homo sapiens, UniProt Q06546 1-454).
T3 sequence: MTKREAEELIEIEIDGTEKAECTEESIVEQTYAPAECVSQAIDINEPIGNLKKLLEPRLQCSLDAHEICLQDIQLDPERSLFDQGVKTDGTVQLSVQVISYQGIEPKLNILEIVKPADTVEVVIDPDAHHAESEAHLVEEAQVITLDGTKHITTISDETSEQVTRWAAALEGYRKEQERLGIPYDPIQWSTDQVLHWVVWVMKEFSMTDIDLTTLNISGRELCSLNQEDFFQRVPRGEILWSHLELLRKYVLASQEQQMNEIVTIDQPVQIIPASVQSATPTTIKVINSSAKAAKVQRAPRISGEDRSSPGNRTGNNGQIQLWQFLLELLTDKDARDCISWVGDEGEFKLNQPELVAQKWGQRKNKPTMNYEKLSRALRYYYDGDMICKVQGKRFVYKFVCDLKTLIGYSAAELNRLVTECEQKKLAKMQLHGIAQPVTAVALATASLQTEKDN
Summed up:
as §1

The next test deals with T4, ERG (Homo sapiens, UniProt P11308 1-479).
T4 sequence: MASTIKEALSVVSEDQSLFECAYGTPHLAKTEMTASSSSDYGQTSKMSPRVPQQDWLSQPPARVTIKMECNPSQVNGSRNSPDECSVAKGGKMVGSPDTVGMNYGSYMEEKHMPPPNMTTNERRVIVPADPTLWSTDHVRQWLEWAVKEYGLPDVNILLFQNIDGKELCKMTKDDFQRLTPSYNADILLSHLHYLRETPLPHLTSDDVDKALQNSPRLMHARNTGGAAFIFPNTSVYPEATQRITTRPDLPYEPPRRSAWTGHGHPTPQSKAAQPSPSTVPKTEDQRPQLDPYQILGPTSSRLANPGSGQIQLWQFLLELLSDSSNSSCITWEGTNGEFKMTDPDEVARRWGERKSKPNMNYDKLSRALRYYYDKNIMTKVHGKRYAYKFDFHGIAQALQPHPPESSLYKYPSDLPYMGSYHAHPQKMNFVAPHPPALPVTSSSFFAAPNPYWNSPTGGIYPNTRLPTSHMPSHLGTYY
Summed up: as §1

For a further test, the target named is ELF1 (Homo sapiens, UniProt P32519 1-619). Summed up:
as §1

The target in the next test is T5, EHF (Homo sapiens, UniProt Q9NZC4 1-300).
T5 sequence: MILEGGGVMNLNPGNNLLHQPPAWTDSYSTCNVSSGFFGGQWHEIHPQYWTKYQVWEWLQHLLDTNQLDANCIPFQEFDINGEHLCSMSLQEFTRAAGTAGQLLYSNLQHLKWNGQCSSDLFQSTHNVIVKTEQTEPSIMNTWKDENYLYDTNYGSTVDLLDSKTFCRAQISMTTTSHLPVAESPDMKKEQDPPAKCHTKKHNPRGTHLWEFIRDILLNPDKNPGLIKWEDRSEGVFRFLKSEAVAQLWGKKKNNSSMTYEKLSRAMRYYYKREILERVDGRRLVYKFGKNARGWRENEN
Summed up:
as §1

The target in another test is SPI1 (Homo sapiens, UniProt P17947 1-270). The gist of the method:
as §1

In another test the target is SPIB (Homo sapiens, UniProt Q01892 1-262). Summed up: as §1
Chain of SPIB (Q01892 whole entry): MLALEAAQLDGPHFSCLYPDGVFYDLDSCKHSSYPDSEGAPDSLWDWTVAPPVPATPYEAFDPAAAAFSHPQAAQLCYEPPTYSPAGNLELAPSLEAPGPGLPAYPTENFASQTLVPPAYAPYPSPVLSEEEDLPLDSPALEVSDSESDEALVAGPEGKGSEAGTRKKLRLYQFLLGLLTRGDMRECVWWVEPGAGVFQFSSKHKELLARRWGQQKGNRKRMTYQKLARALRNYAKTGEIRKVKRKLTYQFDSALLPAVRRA
For a further test, the target named is T6, ELK3 (Homo sapiens, UniProt P41970 1-407).
T6 sequence: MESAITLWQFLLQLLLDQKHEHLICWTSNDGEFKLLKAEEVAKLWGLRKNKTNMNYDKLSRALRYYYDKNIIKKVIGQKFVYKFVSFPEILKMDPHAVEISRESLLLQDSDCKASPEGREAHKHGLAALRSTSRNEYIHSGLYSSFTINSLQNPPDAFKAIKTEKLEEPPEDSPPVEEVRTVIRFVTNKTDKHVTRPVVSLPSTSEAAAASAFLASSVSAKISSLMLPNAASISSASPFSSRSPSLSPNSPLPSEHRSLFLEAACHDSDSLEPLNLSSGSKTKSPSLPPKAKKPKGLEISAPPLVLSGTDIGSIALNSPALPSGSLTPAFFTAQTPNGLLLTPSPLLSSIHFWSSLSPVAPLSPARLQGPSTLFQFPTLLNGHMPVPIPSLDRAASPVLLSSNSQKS
The gist of the method: as §1

The target in another test is T7, FEV (Homo sapiens, UniProt Q99581 1-238).
T7 sequence: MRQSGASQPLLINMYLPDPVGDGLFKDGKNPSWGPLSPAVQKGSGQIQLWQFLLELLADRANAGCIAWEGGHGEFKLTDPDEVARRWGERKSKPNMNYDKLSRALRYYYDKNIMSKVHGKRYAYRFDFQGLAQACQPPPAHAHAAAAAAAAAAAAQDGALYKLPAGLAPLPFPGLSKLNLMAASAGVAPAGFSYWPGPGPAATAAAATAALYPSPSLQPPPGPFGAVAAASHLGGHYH
Summed up:
as §1

The next test has as its target ETV5 (Homo sapiens, UniProt P41161 1-510). The gist of the method: as §1
The target in the next test is T8, SPIC (Homo sapiens, UniProt Q8N5J4 1-248).
T8 sequence: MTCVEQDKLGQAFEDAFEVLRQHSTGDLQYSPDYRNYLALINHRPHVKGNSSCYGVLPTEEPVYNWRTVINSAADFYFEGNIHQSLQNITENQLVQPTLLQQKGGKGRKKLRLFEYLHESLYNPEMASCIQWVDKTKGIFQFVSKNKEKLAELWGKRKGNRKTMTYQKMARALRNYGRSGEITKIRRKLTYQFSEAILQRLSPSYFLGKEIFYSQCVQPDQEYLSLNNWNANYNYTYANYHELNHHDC
Summed up: as §1

In another test the target is ELF4 (Homo sapiens, UniProt Q99607 1-663). Summed up:
as §1

A further test addresses ETV1 (Homo sapiens, UniProt P50549 1-477). Summed up: as §1
In another test the target is T9, ERF (Homo sapiens, UniProt P50548 1-548).
T9 sequence: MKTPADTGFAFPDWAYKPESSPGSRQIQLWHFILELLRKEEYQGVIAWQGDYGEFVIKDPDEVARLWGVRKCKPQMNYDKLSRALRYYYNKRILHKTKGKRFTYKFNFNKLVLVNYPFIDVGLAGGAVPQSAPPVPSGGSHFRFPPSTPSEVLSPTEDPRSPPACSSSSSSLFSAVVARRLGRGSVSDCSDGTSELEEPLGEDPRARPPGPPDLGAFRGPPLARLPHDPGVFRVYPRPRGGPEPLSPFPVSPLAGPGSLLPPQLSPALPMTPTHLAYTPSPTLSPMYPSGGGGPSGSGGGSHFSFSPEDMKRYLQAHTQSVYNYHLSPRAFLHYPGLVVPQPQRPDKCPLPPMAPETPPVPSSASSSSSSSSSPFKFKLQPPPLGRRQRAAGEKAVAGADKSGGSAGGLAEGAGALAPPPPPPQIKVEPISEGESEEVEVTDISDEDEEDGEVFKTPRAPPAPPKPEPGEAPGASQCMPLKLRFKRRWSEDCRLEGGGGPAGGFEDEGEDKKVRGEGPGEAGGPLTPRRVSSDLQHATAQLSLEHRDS
The gist of the method:
as §1

The target of a further test is T10, ETV3L (Homo sapiens, UniProt Q6ZN32 1-361).
T10 sequence: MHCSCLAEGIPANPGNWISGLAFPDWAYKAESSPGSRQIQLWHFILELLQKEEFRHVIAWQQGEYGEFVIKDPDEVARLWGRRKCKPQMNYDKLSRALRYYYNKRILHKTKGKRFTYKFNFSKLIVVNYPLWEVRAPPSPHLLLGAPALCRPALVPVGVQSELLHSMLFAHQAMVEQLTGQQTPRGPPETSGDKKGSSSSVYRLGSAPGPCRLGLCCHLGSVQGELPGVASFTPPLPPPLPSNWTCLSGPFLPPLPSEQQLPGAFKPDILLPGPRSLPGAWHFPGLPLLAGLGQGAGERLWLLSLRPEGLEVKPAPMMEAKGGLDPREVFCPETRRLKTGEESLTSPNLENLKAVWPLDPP
The gist of the method:
as §1

For the next test, the target named is T11, ETS2 (Homo sapiens, UniProt P15036 1-469).
T11 sequence: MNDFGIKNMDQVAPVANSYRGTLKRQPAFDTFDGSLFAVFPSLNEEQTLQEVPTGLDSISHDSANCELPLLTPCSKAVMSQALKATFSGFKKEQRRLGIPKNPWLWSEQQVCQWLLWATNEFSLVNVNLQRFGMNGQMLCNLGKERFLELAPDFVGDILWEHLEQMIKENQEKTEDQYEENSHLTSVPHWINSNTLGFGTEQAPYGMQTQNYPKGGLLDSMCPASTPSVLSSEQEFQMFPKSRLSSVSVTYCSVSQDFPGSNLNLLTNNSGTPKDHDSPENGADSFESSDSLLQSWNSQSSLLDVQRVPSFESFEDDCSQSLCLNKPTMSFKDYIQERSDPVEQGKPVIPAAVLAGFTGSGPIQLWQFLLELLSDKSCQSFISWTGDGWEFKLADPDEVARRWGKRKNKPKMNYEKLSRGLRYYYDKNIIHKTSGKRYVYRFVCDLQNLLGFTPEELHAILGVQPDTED
Summed up: as §1

Another test has as its target T12, ELF5 (Homo sapiens, UniProt Q9UKW6-2 1-255).
T12 sequence: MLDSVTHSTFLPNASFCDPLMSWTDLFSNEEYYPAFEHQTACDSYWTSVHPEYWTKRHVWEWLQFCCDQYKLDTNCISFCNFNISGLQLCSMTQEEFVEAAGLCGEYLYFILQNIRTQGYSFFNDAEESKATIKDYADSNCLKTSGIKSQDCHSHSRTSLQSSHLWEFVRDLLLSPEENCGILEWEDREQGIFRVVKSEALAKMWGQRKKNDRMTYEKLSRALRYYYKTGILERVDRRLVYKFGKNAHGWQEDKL
The gist of the method: as §1

For the next test, the target named is T13, ETV3 (Homo sapiens, UniProt P41162-2 1-143).
T13 sequence: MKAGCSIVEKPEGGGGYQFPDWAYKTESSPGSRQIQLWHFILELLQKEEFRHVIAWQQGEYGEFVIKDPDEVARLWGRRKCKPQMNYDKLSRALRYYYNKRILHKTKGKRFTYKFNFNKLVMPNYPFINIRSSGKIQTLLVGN
Summed up:
as §1

The target in the next test is ETV6 (Homo sapiens, UniProt P41212 1-452). The gist of the method: as §1
Chain of ETV6 (P41212 whole entry): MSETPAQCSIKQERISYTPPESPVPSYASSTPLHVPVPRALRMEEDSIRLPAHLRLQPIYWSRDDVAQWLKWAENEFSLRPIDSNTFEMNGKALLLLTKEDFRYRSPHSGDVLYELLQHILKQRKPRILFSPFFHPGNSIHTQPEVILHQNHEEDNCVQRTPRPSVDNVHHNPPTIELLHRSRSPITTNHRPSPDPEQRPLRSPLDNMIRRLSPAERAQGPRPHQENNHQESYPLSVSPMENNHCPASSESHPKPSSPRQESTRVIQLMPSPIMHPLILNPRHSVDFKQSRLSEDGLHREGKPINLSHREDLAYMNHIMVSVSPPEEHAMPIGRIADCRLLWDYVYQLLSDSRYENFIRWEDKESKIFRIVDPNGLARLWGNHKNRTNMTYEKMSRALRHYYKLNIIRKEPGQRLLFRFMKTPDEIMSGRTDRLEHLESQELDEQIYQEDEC

Chain of ELF1 (P32519 whole entry): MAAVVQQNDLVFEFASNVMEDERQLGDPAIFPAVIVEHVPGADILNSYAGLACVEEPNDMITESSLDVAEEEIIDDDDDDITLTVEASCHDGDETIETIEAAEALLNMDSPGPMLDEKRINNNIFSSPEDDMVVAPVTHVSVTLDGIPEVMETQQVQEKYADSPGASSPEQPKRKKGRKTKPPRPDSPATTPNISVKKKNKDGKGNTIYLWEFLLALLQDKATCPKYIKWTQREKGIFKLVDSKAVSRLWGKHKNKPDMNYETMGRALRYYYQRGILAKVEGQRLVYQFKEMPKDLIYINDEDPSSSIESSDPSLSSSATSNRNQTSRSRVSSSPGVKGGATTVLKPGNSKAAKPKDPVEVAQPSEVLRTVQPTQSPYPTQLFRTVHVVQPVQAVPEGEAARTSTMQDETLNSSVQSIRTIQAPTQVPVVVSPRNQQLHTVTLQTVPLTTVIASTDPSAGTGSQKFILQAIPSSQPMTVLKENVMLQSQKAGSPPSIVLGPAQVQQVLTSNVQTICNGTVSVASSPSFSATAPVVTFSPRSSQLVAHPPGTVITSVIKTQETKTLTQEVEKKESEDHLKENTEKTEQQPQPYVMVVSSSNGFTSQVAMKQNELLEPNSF
Chain of ELF4 (Q99607 whole entry): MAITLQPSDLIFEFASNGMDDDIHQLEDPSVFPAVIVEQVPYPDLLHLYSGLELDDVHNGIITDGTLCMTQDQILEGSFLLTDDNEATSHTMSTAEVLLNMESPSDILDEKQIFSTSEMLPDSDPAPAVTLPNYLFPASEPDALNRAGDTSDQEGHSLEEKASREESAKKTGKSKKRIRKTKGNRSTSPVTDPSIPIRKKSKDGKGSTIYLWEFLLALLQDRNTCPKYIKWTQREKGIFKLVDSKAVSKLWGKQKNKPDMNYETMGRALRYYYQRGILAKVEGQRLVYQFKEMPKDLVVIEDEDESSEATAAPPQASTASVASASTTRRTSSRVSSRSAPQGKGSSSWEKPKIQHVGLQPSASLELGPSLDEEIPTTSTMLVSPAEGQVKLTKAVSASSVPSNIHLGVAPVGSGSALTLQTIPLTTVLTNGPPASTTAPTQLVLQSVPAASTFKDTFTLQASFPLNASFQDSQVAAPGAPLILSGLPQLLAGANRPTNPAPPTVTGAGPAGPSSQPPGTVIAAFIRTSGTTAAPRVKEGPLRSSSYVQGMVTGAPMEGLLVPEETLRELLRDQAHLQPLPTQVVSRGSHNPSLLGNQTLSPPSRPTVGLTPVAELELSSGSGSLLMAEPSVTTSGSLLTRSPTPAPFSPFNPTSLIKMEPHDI
Chain of ETV5 (P41161 whole entry): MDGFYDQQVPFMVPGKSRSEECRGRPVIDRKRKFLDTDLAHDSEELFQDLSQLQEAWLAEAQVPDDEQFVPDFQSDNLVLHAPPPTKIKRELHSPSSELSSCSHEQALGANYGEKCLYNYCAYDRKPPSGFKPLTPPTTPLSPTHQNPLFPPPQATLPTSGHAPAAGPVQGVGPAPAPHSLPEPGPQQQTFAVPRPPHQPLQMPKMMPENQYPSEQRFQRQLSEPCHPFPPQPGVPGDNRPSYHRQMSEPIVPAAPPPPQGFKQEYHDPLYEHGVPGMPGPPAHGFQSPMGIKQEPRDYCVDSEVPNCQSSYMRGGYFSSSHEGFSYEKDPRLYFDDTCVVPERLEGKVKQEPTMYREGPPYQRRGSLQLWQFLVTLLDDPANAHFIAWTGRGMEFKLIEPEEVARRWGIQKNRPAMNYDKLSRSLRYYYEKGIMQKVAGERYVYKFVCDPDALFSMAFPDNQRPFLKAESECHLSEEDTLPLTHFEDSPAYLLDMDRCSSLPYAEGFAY
Chain of ETV1 (P50549 whole entry): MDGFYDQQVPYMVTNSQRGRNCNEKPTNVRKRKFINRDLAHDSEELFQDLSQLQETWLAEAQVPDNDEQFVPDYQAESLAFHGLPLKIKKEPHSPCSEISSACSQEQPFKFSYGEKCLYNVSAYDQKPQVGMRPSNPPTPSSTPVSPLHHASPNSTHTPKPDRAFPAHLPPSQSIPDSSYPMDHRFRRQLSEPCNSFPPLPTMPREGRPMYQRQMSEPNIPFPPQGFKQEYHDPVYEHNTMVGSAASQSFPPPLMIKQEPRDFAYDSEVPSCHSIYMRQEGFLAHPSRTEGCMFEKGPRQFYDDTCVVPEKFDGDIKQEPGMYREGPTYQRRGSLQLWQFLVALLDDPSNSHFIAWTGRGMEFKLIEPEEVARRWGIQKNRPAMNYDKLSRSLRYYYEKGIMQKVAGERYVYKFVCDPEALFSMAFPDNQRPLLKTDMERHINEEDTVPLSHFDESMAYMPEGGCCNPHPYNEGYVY

For the sequence CCACCT, the binding signal was 1.16 fold enrichment (6-mer frequency, TF over GST control) with FLI1; 1.12 fold enrichment (6-mer frequency, TF over GST control) in the test with ELK1; 1.1 fold enrichment (6-mer frequency, TF over GST control) in the test with GABPA; 1.11 fold enrichment (6-mer frequency, TF over GST control) with ERG; 1.15 fold enrichment (6-mer frequency, TF over GST control) with ELF1; 1.21 fold enrichment (6-mer frequency, TF over GST control) with EHF. In addition, the binding signal is 1.11 fold enrichment (6-mer frequency, TF over GST control) with SPI1; 1.07 fold enrichment (6-mer frequency, TF over GST control) with SPIB; 1.06 fold enrichment (6-mer frequency, TF over GST control) with ELK3; 1.17 fold enrichment (6-mer frequency, TF over GST control) in the test with FEV; 1.07 fold enrichment (6-mer frequency, TF over GST control) with ETV5; 1.19 fold enrichment (6-mer frequency, TF over GST control) with SPIC. Besides, the binding signal was 1.15 fold enrichment (6-mer frequency, TF over GST control) in the test with ELF4; 1.07 fold enrichment (6-mer frequency, TF over GST control) in the test with ETV1; 1.13 fold enrichment (6-mer frequency, TF over GST control) in the test with ERF; 1.08 fold enrichment (6-mer frequency, TF over GST control) with ETV3L; 1.1 fold enrichment (6-mer frequency, TF over GST control) with ETS2; 1.09 fold enrichment (6-mer frequency, TF over GST control) in the test with ELF5. Also, the binding signal with ETV3 was 1.08 fold enrichment (6-mer frequency, TF over GST control); with ETV6, 1.06 fold enrichment (6-mer frequency, TF over GST control).
